Measurements as given in PubChem BioAssay AID720511 (Broad Institute, 2013).
The whole screen tested about 350,000 compounds, of which about 1,300 (0.37%) were called active.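 The calls were made as follows: active = mean added fluorescence quench of at least 8% versus neutral control, with both replicates also reaching 8%; inconclusive = only one of the mean or replicate conditions met; inactive = mean below 8% and not both replicates reaching 8%.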 The entries come from a sample that favours actives as a whole.

experiment: F508del CFTR correction, initial screen, CFBE line, single point (AID 720511); conditions: CFBE cells, YFP halide quenching, at 7.58 µM, active compounds read high, % fluorescence drop versus neutral controls, stimulated with forskolin plus potentiator P3;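 also: cells transiently co-express mutant CFTR-F508del with the halide-sensitive YFP; corrector assay measuring rescue of mutant channel to the surface after 24 h compound exposure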

Question: For `Cc1ccc(S(=O)(=O)Nc2ccc3c(c2)C(=O)N([C@@H](C)CO)C[C@@H](C)[C@H](CN(C)Cc2ccncc2)O3)cc1`, which activity (quench increase) is on record?
Answer: -0.494% (inactive)

Question: Which activity (quench increase) does the source give for `C[C@@H]1CCCCO[C@H](CN(C)Cc2ccc(Cl)c(Cl)c2)[C@@H](C)CN([C@@H](C)CO)C(=O)c2cc(NC(=O)Nc3ccccc3)ccc2O1` here?
Answer: 0.025% (inactive)

Question: With `Cc1ccc(C(=O)OCC(=O)NCc2cc(C)c(O)c(C)c2)cc1S(=O)(=O)N1CCCCC1` as the molecule, how does the activity (quench increase) read?
Answer: 9.62% (active)

Question: For `COc1ccc(CNC(=O)COC(=O)c2ccc(C)c(S(=O)(=O)N3CCOCC3)c2)cc1OC`, which activity (quench increase) is on record?
Answer: -3.23% (inactive)

Question: Which activity (quench increase) does the source give for `Cc1ccc(C(=O)OCC(=O)N2CC(C)CC(C)C2)cc1S(=O)(=O)N1CCCCC1` (configuration not stated) here?
Answer: 0.347% (inactive)

Question: Which activity (quench increase) does the source give for `Cc1cc(Nc2ccc(Br)cc2)nc2ccccc12` here?
Answer: 10.3% (active)

Question: With `Cc1cc(C)c(C#N)c(Nc2cccc(Br)c2)n1` as the molecule, how does the activity (quench increase) read?
Answer: -5.44% (inactive)

Question: With `C[C@H]1CN([C@@H](C)CO)C(=O)c2ccccc2-c2ccccc2CO[C@@H]1CN(C)C(=O)CCN(C)C` as the molecule, how does the activity (quench increase) read?
Answer: -0.09% (inactive)

Question: For `O=C(Nc1ccc(F)cc1)N[C@H]1CC[C@H](CCn2cc(C3(O)CCCC3)nn2)O[C@@H]1CO`, which activity (quench increase) is on record?
Answer: 0.048% (inactive)

Question: Which activity (quench increase) does the source give for `CC(C)c1cc(C(=O)NC2CCCCCC2)c2ccccc2n1` here?
Answer: 0.503% (inactive)

Question: Which activity (quench increase) does the source give for `Cc1nc(/N=C(\N)NC(=O)NC2CCCCC2)nc2ccccc12` here?
Answer: 12.3% (active)

Question: Which activity (quench increase) does the source give for `O=C(NNC(=O)C(O)c1ccccc1)NC1CCCCC1` (configuration not stated) here?
Answer: -1.37% (inactive)

Question: With `CNC[C@H]1OCCCC[C@@H](C)Oc2ccc(NC(=O)Cc3ccccc3)cc2C(=O)N([C@H](C)CO)C[C@@H]1C` as the molecule, how does the activity (quench increase) read?
Answer: -0.325% (inactive)

Question: With `CCCNC(=O)N(C)C[C@@H]1Oc2ncc(-c3cccc(C#N)c3)cc2C(=O)N([C@@H](C)CO)C[C@@H]1C` as the molecule, how does the activity (quench increase) read?
Answer: 0.957% (inactive)

Question: With `O=C(c1cnccn1)N1CC[C@@H]2[C@H](CO)Nc3ccc(-c4cccc(F)c4)cc3[C@@H]21` as the molecule, how does the activity (quench increase) read?
Answer: 2.08% (inactive)

Question: For `CCNC(=O)C1CCCN(C(=O)c2ccc(OC)cc2OC)CC1` (configuration not stated), which activity (quench increase) is on record?
Answer: -1.31% (inactive)

Question: With `CCOC(=O)C1CCCN(C(=O)c2ccc(C)c(F)c2)CC1` (configuration not stated) as the molecule, how does the activity (quench increase) read?
Answer: 0.23% (inactive)

Question: Which activity (quench increase) does the source give for `CCNC(=O)C1CCCN(C(=O)c2cc(F)ccc2C)CC1` (configuration not stated) here?
Answer: 10% (active)

Question: With `CCCNC(=O)N1[C@H](CO)[C@@H]2c3ccccc3N(C(=O)C3CCOCC3)C[C@@H]21` as the molecule, how does the activity (quench increase) read?
Answer: 2.24% (inactive)

Question: For `COc1ccc(NC(=O)N(C)C[C@@H]2OCCCC[C@@H](C)Oc3ccc(NS(=O)(=O)c4cn(C)cn4)cc3C(=O)N([C@@H](C)CO)C[C@H]2C)cc1`, which activity (quench increase) is on record?
Answer: 0.433% (inactive)

Question: For `CC(C)(C)c1cc(C(=O)NN)n(Cc2ccc(Cl)cc2Cl)n1`, which activity (quench increase) is on record?
Answer: 8.63% (active)

Question: For `CC(C)(C)NC(=O)NC(=O)COC(=O)Cc1ccc(Cl)cc1Cl`, which activity (quench increase) is on record?
Answer: 1.27% (inactive)

Question: For `Cn1cc(C(=O)c2ccc(Cl)cc2Cl)cc1C(=O)NN`, which activity (quench increase) is on record?
Answer: -2.38% (inactive)

Question: For `C[C@H]1CN([C@@H](C)CO)C(=O)c2cc(C#CC(C)(C)O)cnc2O[C@H]1CN(C)C(=O)CC1CC1`, which activity (quench increase) is on record?
Answer: 0.266% (inactive)

Question: For `COc1ccc(-c2c(C)cc3oc(=O)cc(-c4ccccc4)c3c2C)cc1F`, which activity (quench increase) is on record?
Answer: 3.75% (inactive)

Question: Which activity (quench increase) does the source give for `COc1ccc(S(=O)(=O)N(C)C[C@H]2Oc3ccc(NS(=O)(=O)c4ccc(C)cc4)cc3CC(=O)N([C@@H](C)CO)C[C@@H]2C)cc1` here?
Answer: -1.33% (inactive)

Question: For `CCCC(=O)Nc1nc2ccc(NC(=O)c3c(F)c(F)c(OC)c(F)c3F)cc2s1`, which activity (quench increase) is on record?
Answer: 13.3% (active)

Question: Which activity (quench increase) does the source give for `COc1ccc(-c2cc(C(=O)N/N=C/c3cccnc3)c3ccccc3n2)c(OC)c1` here?
Answer: -13% (inactive)

Question: Which activity (quench increase) does the source give for `COc1ccc(/C=N/N=C2/C(=O)Nc3ccccc32)cc1O` here?
Answer: -1.27% (inactive)

Question: For `COc1cc(OC)cc(C(=O)NC(C(=O)N2CCC2)C(C)C)c1` (configuration not stated), which activity (quench increase) is on record?
Answer: 1.12% (inactive)

Question: For `CCS(=O)(=O)N1CCC2(CC1)CN[C@H](CO)c1c2c2ccc(OC)cc2n1C`, which activity (quench increase) is on record?
Answer: 0.371% (inactive)

Question: For `COc1ccccc1C#Cc1ccc([C@@H]2[C@@H](CO)N(C(=O)C3CC3)[C@H]2C#N)cc1`, which activity (quench increase) is on record?
Answer: 2.81% (inactive)

Question: For `C#Cc1cc(N2CCN(C(=O)c3ccoc3)CC2)n2nc(-c3cccc(Cl)c3)cc2n1`, which activity (quench increase) is on record?
Answer: 8.96% (active)

Question: For `C[C@@H]1CN([C@@H](C)CO)C(=O)c2cc(NS(C)(=O)=O)ccc2O[C@@H]1CN(C)C`, which activity (quench increase) is on record?
Answer: 0.661% (inactive)

Question: Which activity (quench increase) does the source give for `Oc1ccc2ccccc2c1N=Nc1nccs1` here?
Answer: 13.5% (active)

Question: Which activity (quench increase) does the source give for `O=C1CN(S(=O)(=O)Cc2ccccc2)C[C@@H]2[C@@H](c3ccc(C#Cc4cccc(F)c4)cc3)[C@@H](CO)N12` here?
Answer: 9.07% (active)

Question: For `CO[C@@H]1CN(C)C(=O)c2ccc(NS(=O)(=O)c3cccc(Cl)c3)cc2OC[C@H](C)NC[C@H]1C`, which activity (quench increase) is on record?
Answer: -1.91% (inactive)

Question: With `C[C@@H]1CCCCO[C@@H](CN(C)C(=O)Cc2ccccc2)[C@H](C)CN([C@@H](C)CO)C(=O)c2cc(NC(=O)Nc3ccc(F)cc3)ccc2O1` as the molecule, how does the activity (quench increase) read?
Answer: -1.42% (inactive)

Question: With `C[C@H]1CCCCO[C@H](CN(C)Cc2ccccc2)[C@@H](C)CN([C@@H](C)CO)C(=O)c2cc(NC(=O)c3ccccc3)ccc2O1` as the molecule, how does the activity (quench increase) read?
Answer: -0.952% (inactive)

Question: With `COC(=O)COc1cccc2c(=O)n(CC(=O)NCc3ccccc3)ccc12` as the molecule, how does the activity (quench increase) read?
Answer: 11% (active)

Question: With `CCCNC(=O)[C@@H]1[C@@H](CO)[C@@H]2Cn3c(ccc(C4=CCCCC4)c3=O)[C@H]1N2CCC` as the molecule, how does the activity (quench increase) read?
Answer: 0.001% (inactive)

Question: Which activity (quench increase) does the source give for `Cc1cc(-c2ccc(C)c(S(=O)(=O)NCCCN(Cc3ccccc3)C(C)C)c2)on1` here?
Answer: 0.63% (inactive)

Question: With `C[C@@H]1CCCCO[C@@H](CN(C)Cc2ccncc2)[C@H](C)CN([C@@H](C)CO)C(=O)c2cc(N(C)C)ccc2O1` as the molecule, how does the activity (quench increase) read?
Answer: -0.227% (inactive)

Question: With `S=c1[nH]nc(-c2ccc(Cl)cc2)n1CC1CCCO1` (configuration not stated) as the molecule, how does the activity (quench increase) read?
Answer: -0.339% (inactive)

Question: For `C[C@@H]1CCCCO[C@H](CN(C)C(=O)Nc2ccc3c(c2)OCO3)[C@@H](C)CN([C@@H](C)CO)C(=O)c2cc(NC(=O)CCC(F)(F)F)ccc2O1`, which activity (quench increase) is on record?
Answer: 2.41% (inactive)

Question: With `CCOC(=O)C(C)Oc1cccc2c(=O)n(CC(=O)NCCc3ccc(OC)c(OC)c3)ccc12` (configuration not stated) as the molecule, how does the activity (quench increase) read?
Answer: 2.66% (inactive)

Question: For `CC(C)CC#Cc1ccc2c(c1)O[C@@H](CN(C)C(=O)c1ccccn1)[C@@H](C)CN([C@H](C)CO)S2(=O)=O`, which activity (quench increase) is on record?
Answer: 0.306% (inactive)
